Test results taken from PubChem BioAssay AID686978 (National Center for Advancing Translational Sciences (NCATS), 2013).
About 64,000 (15%) of roughly 420,000 compounds were called active. About 27% were inconclusive and are not listed. Calls follow the shape of the dose curve; as a rule, active = well fitted inhibition curve with a large enough effect; inconclusive = small, poorly fitted or top-dose-only effect; inactive = flat fitted curve, though single readings scatter. These entries were drawn from the full list. A call without a number means that no potency is given here.

Assay: qHTS for Inhibitors of human tyrosyl-DNA phosphodiesterase 1 (TDP1): qHTS in cells in absence of CPT; also: nearly all actives have a fitted effect of over 55% in size
Settings: DT40 Tdp1-/- hTDP1 cells, no CPT, ATP luminescence, 48 h; activity change, negative = growth inhibition: at 46.2 µM (top of the series)
Method in brief: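 Compound effects on proliferation are scored in DT40 Tdp1-/-;hTDP1 cells in the absence of CPT. ATP levels (CellTiter-Glo luminescence) are recorded after a ≥48 hr, 37 °C incubation.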
Potency is read from the fitted curve at half-maximal effect.

| SMILES | Potency |
| --- | --- |
| Cc1ccc(S(=O)(=O)CC(=O)Nc2c(C)n(C)n(-c3ccccc3)c2=O)cc1 | inactive |
| Cn1c(CCNS(=O)(=O)c2ccc(F)cc2)nnc1SCc1cccnc1 | inactive |
| COc1cc(/C=N/NC(=O)Cc2ccccc2)cc(OC)c1OC | inactive |
| Cc1c(C(=O)Nc2cccc(S(=O)(=O)N3CCOCC3)c2)oc2ccccc12 | 20.6 µM (active) |
| COc1ccc(CN2[C@@H](CC(=O)O)c3cc(F)ccc3S2(=O)=O)cc1 | inactive |
| COc1ccccc1C(=O)COC(=O)CSCC(=O)Nc1cc(C)on1 | inactive |
| COc1ccc(S(=O)(=O)N2CCOCC2)cc1C(=O)Nc1nc2ccccc2s1 | inactive |
| Cc1nc2cnc(Nc3ccccc3)nc2n(C[C@H]2CCCO2)c1=O | inactive |
| CCCc1cc(=O)n2[nH]c(C)c(-c3ccc(Cl)cc3)c2n1 | 14.6 µM (active) |
| Cc1ccc(S(=O)(=O)N2CCN(C(=O)N3CCOCC3)CC2)c(C)c1 | inactive |
| CCCCOc1ccc(C(=O)NCc2ccncc2)cc1 | inactive |
| COc1cc(CNC(=O)c2cc3n(n2)CCCN(Cc2cccc(F)c2)C3=O)cc(OC)c1OC | 20.6 µM (active) |
| CC(OC(=O)c1ccc(-n2cnnn2)cc1)C(=O)NCc1ccccc1 (centres undefined) | inactive |
| O=C(Nc1cccc(NC(=O)c2cccc(F)c2)c1)c1ccccc1 | inactive |
| CC(=O)NS(=O)(=O)c1ccc(N/C(N)=N/c2nc(C)cc(C)n2)cc1 | inactive |
| COCCC(=O)Nc1ccc2c(c1)CN(C(=O)CCOC)CC2 | inactive |
| Cc1cc(C)nc(Nc2n[nH]c(-c3ccccc3N)n2)n1 | inactive |
| COc1ccccc1NC(=O)N(O)C1(C#N)CCCCC1 | inactive |
| CN/C(=C\[N+](=O)[O-])NCCSCc1csc(CN(C)C)n1 | inactive |
| O=C(CCN1C(=O)/C(=C/c2cccs2)SC1=S)NNC(=O)c1cccc(O)c1 | inactive |
| Cc1cc(NC(=O)/C=C/C(=O)N(c2ccccc2C)C(C(=O)NC2CCCC2)c2ccc(F)cc2)no1 (centres undefined) | 23.1 µM (active) |
| COC1=CCC2([N+](=O)[O-])CN(CC(=O)O)CC1([N+](=O)[O-])C2 (centres undefined) | inactive |
| Cc1ccc(CN2CCCOCCS2(=O)=O)cc1 | inactive |
| CC(C)[C@H](NC(=O)N1c2ccccc2NC(=O)[C@@H]1C(C)C)C(=O)N[C@H](C(=O)O)c1ccccc1 | inactive |
| O=C(c1cccc([N+](=O)[O-])c1)N1CCN(Cc2ccccc2)CC1 | inactive |
| CN(C(=O)CN1CCN(c2cc(-c3ccc(OCc4ccccc4)cc3)ncn2)CC1)c1ccccc1 | 18.4 µM (active) |
| Nc1ncc(-c2cc3ccccc3oc2=O)s1 | inactive |
| Cc1ccccc1NC(=O)CCNS(=O)(=O)c1ccc2[nH]c(=O)oc2c1 | inactive |
| CC1CCC(NC(=O)CNC(=O)c2ccc3ccccc3c2)CC1 (centres undefined) | inactive |
